# Test results as given in PubChem BioAssay (EPA / NIEHS).
# The source made the active and inactive calls. How the source made its calls: active means hit-call score of the fitted dose curve at least 0.9, where 1 is the maximum; inconclusive means response in the unintended direction; inactive means score below 0.9.
# Molecular target: human CYP1A2, CYP1A2 (gene 1544) (UniProt P05177)
# Experiment: NVS_ADME_hCYP1A2: NovaScreen (NVS) CYP450-related Enzyme Activity (ADME) Assay for human CYP1A2 (AID 2283102);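 on AC50: potency for inhibition since loss of fluorescence marks reduced CYP1A2 activity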
# Experimental: NVS_ADME_hCYP1A2 is a biochemical, single-readout assay that uses extracted gene-proteins from insect cells in a cell-free assay. Measurements were taken 0.5 hour after chemical dosing in a 96-well plate.NVS_ADME_hCYP1A2 is one of one assay component(s) measured or calculated from the NVS_ADME_hCYP1A2 assay. It is designed to make measurements of enzyme activity, a form of enzyme reporter, as detected with fluorescence intensity signals by Fluorescence technology.Data from the assay component NVS_ADME_hCYP1A2 was analyzed into 1 assay endpoint. This assay endpoint, NVS_ADME_hCYP1A2, was analyzed in the positive analysis fitting direction relative to Acetonitrile as the negative control and baseline of activity. Using a type of enzyme reporter, loss-of-signal activity can be used to understand changes in the enzymatic activity as they relate to the gene CYP1A2. Furthermore, this assay endpoint can be referred to as a primary readout, because this assay has produced multiple assay endpoints where this one serves a enzymatic activity function. To generalize the intended target to other relatable targets, this assay endpoint is annotated to the cyp intended target family, where the subfamily is xenobiotic metabolism.
# Binding assays used specific radioligands (tritiated, iodinated) with non-radioactive competitive displacement ligands in agonist or antagonist protocols (as indicated) and various reference compounds and inhibitors to titrate specific binding to receptors and transporters. Most enzyme assays (CYPs, kinases, phosphatases, proteases, HDACs) used recombinant protein and specific substrates (fluorescence mostly, some colorimetric and radioactive) and inhibitors, followed by a biochemical separation of substrate and product. All assays for the biochemical HTS were initially run in duplicate at a single concentration (10 uM for CYP450 assays and 25 uM for all others). […] Each assay was run with positive and negative controls, and concurrent controls on every plate. The follow-up (secondary) screen tested active chemical-pairs in concentration series, as well as a few additional assays not tested in the primary screen, some selected negative inactives, and several cases re-run in the concentration series for confirmatory purposes.
# Sequence of human CYP1A2, CYP1A2 (gene 1544) (P05177 whole entry, looked up): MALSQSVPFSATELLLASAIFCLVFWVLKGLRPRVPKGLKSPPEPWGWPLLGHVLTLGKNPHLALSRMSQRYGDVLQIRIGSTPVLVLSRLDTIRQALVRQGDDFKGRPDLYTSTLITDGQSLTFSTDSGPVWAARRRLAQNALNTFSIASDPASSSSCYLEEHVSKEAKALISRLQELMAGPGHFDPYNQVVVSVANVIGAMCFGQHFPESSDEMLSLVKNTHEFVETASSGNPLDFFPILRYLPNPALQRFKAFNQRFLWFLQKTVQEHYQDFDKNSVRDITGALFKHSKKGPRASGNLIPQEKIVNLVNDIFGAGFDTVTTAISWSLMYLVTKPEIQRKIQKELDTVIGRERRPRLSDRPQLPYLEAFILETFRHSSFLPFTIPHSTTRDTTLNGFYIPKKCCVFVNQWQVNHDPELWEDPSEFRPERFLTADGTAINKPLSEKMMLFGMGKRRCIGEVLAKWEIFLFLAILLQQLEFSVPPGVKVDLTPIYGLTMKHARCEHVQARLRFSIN
Structure (SMILES),AC50,outcome
COP(=S)(OC)SCN1C(=O)c2ccccc2C1=O,3.71 µM (active),
Nc1ccc(N=Nc2ccccc2)cc1,,inactive
CCCCOC(=O)c1ccccc1C(=O)OCc1ccccc1,6.71 µM (active),
CN(C)C(=O)Nc1ccc(Cl)cc1,6.62 µM (active),
CCCCCCCCn1sccc1=O,5.97 µM (active),
[Cl-].[Cl-].[Hg+2],0.998 µM (active),
O=C(Nc1ccccc1)c1ccccc1I,,inactive
Oc1ccc2ccc3cccc4ccc1c2c34,0.275 µM (active),
N#CC(Br)(Br)C(N)=O,,inactive
Cc1cc(N=Nc2ccccc2C)ccc1N,0.858 µM (active),
CC(C)COC(=O)c1ccccc1C(=O)OCC(C)C,7.52 µM (active),
Cc1cccc(N)c1N,6.94 µM (active),
c1ccc2c(c1)-c1cccc3cccc-2c13,7.21 µM (active),
O=[N+]([O-])C(Br)(CO)CO,3.15 µM (active),
Nc1ccc(Cl)cc1N,7.31 µM (active),
CCOC(=O)[C@]1(c2ccccc2)Oc2ccccc2[C@@H]1N,5.07 µM (active),
CCOc1cccc(C2(N3CCN(c4ccccc4)CC3)CCC(C)CC2)c1 (stereo not drawn),,inactive
CC(C)(C)C(O)(CCc1ccc(Cl)cc1)Cn1cncn1 (stereo not drawn),,inactive
